# PLK1 PBD inh – qHTS for Inhibitors of PLK1-PDB (polo-like kinase 1 - polo-box domain): Primary Screen; hit rate 2.8% among 360,000; Potency, µM, for the others: max response, negative = inhibition, most hits filed as inhibitors; AID 720504, 2013; Plk1 PBD binding of FITC phosphopeptide, fluorescence polarization; Serine/threonine-protein kinase PLK1 (Homo sapiens), P53350; also: series mostly up to about 57 µM; nearly all actives have a fitted effect of over 65% in size
# TDP1 cell noCPT – qHTS for Inhibitors of human tyrosyl-DNA phosphodiesterase 1 (TDP1): qHTS in cells in absence of CPT; DT40 Tdp1-/- hTDP1 cells, no CPT, ATP luminescence, 48 h; AID 686978, 2013; hit rate 15% among 420,000; Potency, µM (titrated, usually from 46.2 µM), without a hit: at the top dose activity change, negative = growth inhibition, usual class: inhibitors; also: nearly all actives have a fitted effect of over 55% in size
#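 Readout: luminescence from CellTiter-Glo after 30 min in the dark at RT. Cells: DT40 Tdp1-/- with stable hTDP1, 400/well. Exposure: compounds alone, ≥48 hr, 37 °C.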
# VDR inhibitor – Inhibitors of the vitamin D receptor (VDR): qHTS | Vitamin D3 receptor (Homo sapiens), P11473 | VDR-SRC2-3 peptide fluorescence polarization, 2 h | Potency, µM, for inactives: max response, negative = inhibition, actives largely listed as inhibitors | hit rate 0.93% among 400,000
# Target sequence (P11473 whole entry, looked up): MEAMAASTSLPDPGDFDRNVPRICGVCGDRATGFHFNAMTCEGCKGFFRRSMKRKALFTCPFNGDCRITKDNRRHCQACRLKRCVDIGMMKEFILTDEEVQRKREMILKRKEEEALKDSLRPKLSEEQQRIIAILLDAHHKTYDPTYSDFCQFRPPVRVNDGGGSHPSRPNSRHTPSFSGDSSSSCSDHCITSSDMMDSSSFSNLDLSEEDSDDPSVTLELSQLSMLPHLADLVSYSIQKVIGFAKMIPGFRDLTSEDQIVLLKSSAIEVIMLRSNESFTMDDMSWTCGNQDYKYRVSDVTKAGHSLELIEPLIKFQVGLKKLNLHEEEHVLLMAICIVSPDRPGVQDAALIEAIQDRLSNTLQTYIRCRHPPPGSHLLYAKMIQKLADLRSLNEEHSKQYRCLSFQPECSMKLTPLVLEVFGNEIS
#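 Compounds are added to VDR with labelled SRC2-3 coactivator peptide and held 2 h at room temperature. Inhibition of the VDR–peptide interaction is then read as a change in fluorescence polarization.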
# TDP1 block – qHTS Assay for Inhibitors of Tyrosyl-DNA Phosphodiesterase (TDP1); Tyrosyl-DNA phosphodiesterase 1 (Homo sapiens), Q9NUW8; recombinant TDP1, AlphaScreen DNA substrate cleavage; Potency, µM (series often up to 130 µM), for the others: at the top dose activity change, negative = inhibition, most hits filed as inhibitors; hit rate 0.28% among 350,000; also: nearly all actives have a fitted effect of over 40% in size
#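 Tdp1 1 nM final; 15 min RT w/ cpd; substrate 15 nM, 5 min; beads 10 ug/ml, 10 min; AlphaScreen read. Neg ctrl: no enzyme.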
# DT40 TDP1 CPT – qHTS for Inhibitors of human tyrosyl-DNA phosphodiesterase 1 (TDP1): qHTS in cells in presence of CPT; chicken DT40 Tdp1-/-;hTDP1 cells + 20 nM CPT, ATP luminescence, 48 h; Potency, µM (titrated, usually from 46.2 µM), for inactives: at the top dose activity change, negative = growth inhibition, usual class: inhibitors; hit rate 12% among 420,000; AID 686979, 2013; also: nearly all actives have a fitted effect of over 55% in size
#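 Cell growth measured by CellTiter-Glo luminescence after a minimum 48 h, 37 C compound exposure with 20 nM CPT in Tdp1-knockout DT40 cells stably expressing hTDP1, seeded 400/well; qHTS titration format.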
# GCN5L2 inh – qHTS Assay for Inhibitors of GCN5L2; GCN5L2 HAT assay, ThioGlo1 CoA-SH fluorescence; Potency, µM (titrated, usually from 58.9 µM), for the others: top-dose activity change, negative = inhibition, usual class: inhibitors; hit rate 0.21% among 390,000; Histone acetyltransferase KAT2A (Homo sapiens), Q92830
#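 GCN5L2 (20 nM) in 50mM HEPES pH 7.5, 0.1mM EDTA, 0.01% Tween-20 preincubated 15 min with compounds at room temperature. Reaction started with H3(1-25) 75uM, acetyl-CoA 70uM, ThioGlo1 50uM; CoA-thiol fluorescence (Ex340/Em540) read at 0 and 20 min.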
# An asterisk follows results filed as active; ? = inconclusive; . = no result given; ! = repeats disagree; [ ] = remark or other dose. Hits are enriched below; roughly 18% of the tested compounds scored in any of these assays. Calls follow the shape of the dose curve; as a rule, active = well fitted curve in the direction sought with a large enough effect; inconclusive = small, poorly fitted or top-dose-only effect, or another doubt; inactive = no such curve, though single readings can be large; an effect the other way counts as inactive or inconclusive. % is scaled to controls: 0 for no effect and ±100 for the full control effect; potency is read from the fitted curve at half-maximal effect.
SMILES,PLK1 PBD inh,TDP1 cell noCPT,VDR inhibitor,TDP1 block,DT40 TDP1 CPT,GCN5L2 inh
CCCCc1c(-c2ccc(F)cc2F)ncn1CCc1ccccc1OC,-1%,26µM*,.,.,23µM*,.
S=C1SCN(CCc2ccccc2)CN1CCc1ccccc1,-14%,18µM*,.,.,?,.
CCN(CC)CCn1c(=N)n(CC(O)COc2ccccc2C)c2ccccc21 (stereo unspecified),.,2.6µM*,-9%,0%,8.2µM*,-6%
O=C(NCc1ccccc1)c1ccc(S(=O)(=O)N2CCCCCC2)cc1,1%,?,.,.,?,.
O=C(c1cccs1)N1CCCc2cc(NS(=O)(=O)c3ccc(Br)cc3)ccc21,.,?,4%,9%,?,-15%
COc1ccccc1-c1cc(C(=O)NC2CCN(C)CC2)c2ccc(Cl)c(C)c2n1,-5%,21µM*,12%,1%,12µM*,1%
COc1ccc(C2=Nn3c(nnc3-c3ccc(OC)cc3OC)SC2)cc1,.,.,.,9%,.,.
O=C1NC(=Nc2ccccc2)S/C1=C/c1cccs1,-12%,?,-9%,?,-17%,-20%
Cc1cnc(SCc2ccc(Cl)cc2Cl)[nH]c1=O,-3%,21µM*,6%,.,?,-3%
COc1cc2c(NC3CCN(C)CC3)nc(N3CCCN(C)CC3)nc2cc1OCCOCCN1CCCC1,.,1%,.,.,-20%,.
O=C(N1CCOCC1)N1c2ccccc2Sc2ccccc21,-6%,23µM*,9%,5%,?,-1%
O=C(N/N=C1/CC2CCC1C2)c1cc2ccccc2cc1O (stereo unspecified),-9%,21µM*,10%,5%,23µM*,?
CC1C(=O)N(Cc2cn(Cc3ccco3)nn2)CCS(=O)(=O)N1Cc1ccc(-c2ccccc2)cc1 (stereo unspecified),-6%,18µM*,.,.,?,.
CS(=O)(=O)c1ccc(C(=O)OCC(=O)NC23CC4CC(CC(C4)C2)C3)cc1[N+](=O)[O-],-29%,?,?,0%,?,0%
CC1(C)CC(=O)C=C(c2cccc(Cl)c2O)C1,4%,-5%,-16%,0%,-21%,0%
Cc1ccc(NC(=O)COC(=O)c2ccccc2F)cc1S(=O)(=O)N1CCCCC1,-5%,1%,11%,0%,4%,-10%
CCCSc1cc(NCCOC(C)=O)c([N+](=O)[O-])c2nonc12,?,?,?,0%,-1%,7%
O=C(CN1CCCN(Cc2cccc(F)c2)S1(=O)=O)Nc1ccc2c(c1)OCCO2,.,?,11%,4%,?,-4%
Cc1cc(OCC(=O)Nc2ccncc2)ccc1Cl,-7%,?,4%,1%,?,-7%
O=C(CCN1CCCCC1)Nc1ccc2c(c1)C(=O)c1ccc(NC(=O)CCN3CCCCC3)cc1C2=O,.,.,0%,-14%,.,-9%
CCn1cc(C(=O)N2CCN(c3ccccc3)CC2)c(=O)c2cc(S(=O)(=O)N3CCC(C)CC3)ccc21,.,-22%,-7%,5%,?,-10%
C=CCNC(=O)c1onc(CSc2ccc(Cl)cc2)c1C(=O)O,-4%,-3%,2%,3%,-18%,-13%
Cc1cc(C(=O)N/N=C/c2c(C)[nH]n(-c3ccccc3)c2=O)n[nH]1,-9%,?,1%,2%,21µM*,-6%
CCOC(=O)N1CCN(C(=O)C[C@@H]2C[C@@]3(C(=O)OCC)CCCC=C3N(Cc3ccccc3)C2=O)CC1,-4%,?,.,.,?,.
CC1CCN(C(=O)c2[nH]cnc2C(=O)N[C@@H](C)c2ccccc2)CC1,-11%,-21%,-6%,0%,-1%,-5%
SMILES,PLK1 PBD inh,TDP1 cell noCPT,VDR inhibitor,TDP1 block,DT40 TDP1 CPT,GCN5L2 inh
COCCNC(=O)c1cc2nc(-c3ccc(F)cc3)cc(C(F)(F)F)n2n1,-7%,8%,0%,-4%,1%,0%
CCN(CC)c1cc(C)c2cc(NC(=O)/C=C/c3cc(OC)c(OC)c(OC)c3)ccc2n1,.,7.3µM*,-11%,6%,6.5µM*,-26%
COc1ccc(-c2nc(C#N)c(N3CCCCCC3)o2)cc1,-1%,18µM*,-8%,-6%,18µM*,-7%
COc1cc2cc3c(N)c(C(=O)NCc4ccco4)sc3nc2cc1OC,-3%,15µM*,-1%,6%,23µM*,-19%
CC(=O)OC1CC[C@@]2(C)C(CC[C@@]3(C)C2CC=C2C4CC(C)(C)CC[C@]4(C(=O)O)CC[C@@]23C)C1(C)C (stereo partly specified),.,-4%,3%,10%[56.1 µM],-2%,-2%
CCC1CN(C(=O)N2CCC(C(=O)NCc3ccc(C)o3)CC2)c2cc(C)ccc2O1 (stereo unspecified),-7%,?,0%,8%,16µM*!,2%
Cc1cc(C)c(Cn2c3ccccc3c3cnn(CC(=O)NCCCc4ccccc4)c(=O)c32)c(C)c1,.,21µM*,2%,3%,18µM*,0%
O=C(CSc1ncnc2sc3c(c12)CCCCC3)NCc1ccco1,-10%,9.2µM*,-14%,2%,9.2µM*,-7%
COc1ccc(-c2cc(C(F)(F)F)n3nc(C(=O)N(C)Cc4ccccc4)cc3n2)cc1OC,-24%,?,0%,8%,16µM*,-24%
NC(=O)c1ncn([C@@H]2O[C@H](CO)[C@@H](O)[C@H]2O)c1N,.,-1%,2%,17%,-3%,1%
Cc1cc(C)c(C(N)=O)c(Nc2cccc3ccccc23)n1,-7%,-23%,7%,4%[56.1 µM],-10%,3%
O=[N+]([O-])c1cccc(N=NNc2cccc([N+](=O)[O-])c2)c1,-2%,18µM*,.,.,?,.
